This note sets out measurements from PubChem BioAssay AID504444 (National Center for Advancing Translational Sciences (NCATS), 2011).

In all, about 360,000 compounds went through this assay and about 7,500 (2.1%) were called active. A call without a number means that no potency is given here. Roughly 20% stayed inconclusive and do not appear here. The sample holds actives, similar compounds and a random draw of the others, so the mix is not that of the screen. A number with no mark means an inactive call. The call rests on the fitted dose curve; in most records, active means well fitted inhibition curve with a large enough effect; inconclusive means small, poorly fitted or top-dose-only effect, or effect the other way; inactive means flat fitted curve, though single readings scatter.
Potency means the concentration at half of the fitted maximal effect.

This experiment in a line: Nrf2 qHTS screen for inhibitors. Further: nearly all actives have a fitted effect of over 60% in size. The conditions noted are these: A549 ARE-Fluc reporter, luciferase luminescence, 18-24 h; series mostly up to 46 µM. In short, it runs like this: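 Quantitative HTS in A549 cells stably bearing an antioxidant response element-firefly luciferase construct. Inhibition of Nrf2-driven transcription was scored by luminescence after 18-24 h of compound exposure at 37 °C.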
As for `O=C(Nc1cccc(Cl)c1N1CCOCC1)c1cccnc1`, the Potency entry was “inactive”. In the case of `O=C(c1ccccc1)N1CCN(C(=O)c2cc3nc(-c4ccccc4)cc(C(F)(F)F)n3n2)CC1`, the Potency is 25.9 µM (active). Consider `C=CCn1c(=N)n(CC(O)COc2ccc(OC)cc2)c2ccccc21` (stereo not given), for which the Potency entry was “inactive”. Still for that read-out and setting: as for `CC(=O)Nc1ccc(Nc2c3ccccc3nc3ccccc23)cc1`, the figure is 5.8 µM (active); as for `Cc1nc2ccccc2c(C)c1C(=O)c1ccc(F)cc1`, “inactive”; as for `O=S(=O)(O)c1cc2onnc2c2ccccc12`, “inactive”.

As to `CCOC(=O)N1CCc2c(sc3c2c(=O)n(-c2ccc(CC)cc2)c(=O)n3C)C1`, the Potency result was “inactive”. Still for that read-out and setting: next, `Cc1ccc(C(=O)NNC(=O)c2ccncc2)cc1S(=O)(=O)N1CCCCC1`: “inactive”; `COc1ccccc1N1CC(C(=O)Nc2ccc(S(=O)(=O)N3CCOCC3)cc2)CC1=O` (stereo not given): “inactive”. For the compound `CCOCCOC(=O)C1=C(C)NC(=O)NC1c1ccc2c(c1)OCO2` (stereo not given), the Potency entry is “inactive”. As to `Cc1cccc(CC2(O)C(=O)Nc3ccccc32)n1` (stereo not given), the Potency entry is “inactive”. On the same count and under the same terms, as for `CCOC(=O)C1=C(C)NC(=S)NC1c1cccs1` (stereo not given), the entry is “inactive”. On the same count and under the same terms, next, `Cc1nc2ccc(NC(=O)c3cccc(S(=O)(=O)N4CCOCC4)c3)cc2s1`: 18.4 µM (active). Take `COc1ccc(S(=O)(=O)NCc2cccnc2)cc1NC(=O)c1ccc(C)cc1`: the Potency result was “inactive”. Same read-out and setting: as for `COc1ccc(CCC(=O)Nc2ccc(Cl)c(S(=O)(=O)N3CCOCC3)c2)cc1OC`, the figure is 18.4 µM (active); as for `CCOc1ccc(NC(=O)CCC(=O)N2CC(C)Oc3ccc(C)cc32)cc1` (stereo not given), “inactive”. On the same count and under the same terms, next, `CC(=O)Nc1ccc(S(=O)(=O)N2CCN(S(=O)(=O)c3cccs3)CC2)cc1`: “inactive”; `COc1cccc(CNC(=O)c2ccc3c(c2)N(Cc2ccc(C(F)(F)F)cc2)C(=O)c2ccccc2S3)c1OC`: “inactive”; `CCCCOc1ccc(C(=O)Nc2cccc(-c3nc4ccccc4o3)c2C)cc1`: “inactive”. On to `CC[C@]12c3[nH]c4ccc(Cl)cc4c3CCN1C(=O)[C@@H](CC(=O)NCCN1CCOCC1)C[C@@H]2C(=O)N1CCN(C(=O)C2CC2)CC1`, for which the Potency result was “inactive”. The same measure, in the same setting: as for `Cc1ccc(NC(=O)c2ccc(S(=O)(=O)NCC3CCCO3)cc2)cc1C` (stereo not given), the entry is “inactive”; as for `CC1CC2=C(CC1/C=N/NC(N)=S)C(C)(C)CCC2` (stereo not given), 23.1 µM (active).

Take `Oc1ccccc1N1CCN(c2ncnc3sc(-c4ccccc4)cc23)CC1`: the Potency entry is “inactive”. On the same count and under the same terms, next, `CCCc1nc2sc3c(c2c(=O)n1NC(=O)CCCl)CCCC3`: 11.6 µM (active).

For the compound `COc1cccc(CNc2nc(C(F)(F)F)nc3ccccc23)c1`, the Potency was 23.1 µM (active). On the same count and under the same terms, as for `CCOc1ccccc1NC(=S)C(=C([O-])c1ccc2c(c1)OCCO2)[n+]1ccc(CC)cc1`, the entry is “inactive”; as for `CN(C)C(=O)c1coc2nc3ccccc3nc12`, “inactive”. Still for that read-out and setting: next, `CC(C)(C)OC(=O)NCCCCCNC(=O)c1[nH]cnc1C(=O)Nc1nccs1`: “inactive”.

As to `CCCN1CN=C(NS(=O)(=O)c2ccc(NC(C)=O)cc2)NC1`, the Potency entry is “inactive”. Same read-out and setting: next, `COc1ccccc1C(=O)Nc1c(C(=O)Nc2ccc(C)cc2)oc2ccccc12`: “inactive”; `Nc1c(C(=O)NCc2ccccc2)sc2nc3c(cc12)C(=O)CCC3`: “inactive”; `COc1cccc(CNC(=O)CN2C(=O)NC(Cc3ccccc3)(c3ccccc3)C2=O)c1` (stereo not given): “inactive”. The same measure, in the same setting: as for `COc1cc(/C=C(\C#N)c2nc3ccccc3[nH]2)ccc1O`, the entry is “inactive”; as for `COc1ccc(CSc2nnnn2-c2ccc(O)cc2)cc1F`, 14.6 µM (active); as for `COc1ccccc1-c1oc2ccccc2c1C#CCCCCO`, “inactive”. Still for that read-out and setting: as for `CC1(C)Cc2c(cnn2-c2cccc(F)c2)C(NC(=O)c2cc[n+]([O-])cc2)C1` (stereo not given), the entry is “inactive”; as for `COc1ccc(CC(=O)Nc2nc(-c3ccc(F)c(F)c3)cs2)cc1OC`, 1.84 µM (active). As to `CN(Cc1cncn1C)c1ncnc2ccc(-c3ccc4c(c3)OCO4)cc12`, the Potency entry is “inactive”. Same read-out and setting: next, `NC(=O)C1CCN(C(=O)c2ccc(C(F)(F)F)cc2)CC1`: “inactive”; `Cc1ccc(SCC(=O)Nc2ccc3oc(-c4ccccc4F)nc3c2)cc1`: “inactive”. Still for that read-out and setting: next, `COc1ccc(N2CCN(C(=O)CCSCc3ccccc3F)CC2)cc1`: “inactive”; `CC(C)Cc1ccc(S(=O)(=O)N2CCN(C(=O)c3ccco3)CC2)cc1`: 18.4 µM (active). Still for that read-out and setting: next, `Cc1ccc(C)c(N2CCN(C(=O)Cn3ncc4c(=O)oc5ccc(C)cc5c43)CC2)c1`: “inactive”; `O=S(=O)(c1ccc2c(c1)OCCCO2)N1CCN(S(=O)(=O)c2c(F)cccc2F)CC1`: “inactive”; `COc1ccc2c(c1)CCc1c(C(=O)Nc3cc(C)ccc3O)noc1-2`: “inactive”. `Cn1c(=O)c(C(=O)O)nn(-c2ccccc2)c1=O`: the activity change, negative = inhibition is 7.58% [at 9.27 µM].

As for `N#C/C(=C\C1=C(N2CCOCC2)C(=C\c2ccccc2)/CC1)C(=O)Nc1ccccc1F`, the Potency entry is “inactive”. Same read-out and setting: next, `Cc1ccc(S(=O)(=O)N2C[C@@H]3CCCC[C@@H]3[C@@H](C)[C@H]2c2cn(Cc3ccccc3)c3ccc(F)cc23)cc1`: 2.91 µM (active). The same measure, in the same setting: as for `OC[C@@H]1O[C@H](n2cnc3c(SCc4ccccc4)ncnc32)[C@H](O)[C@H]1O`, the entry is “inactive”; as for `Cc1ccc(-c2nc(=N)sn2Cc2ccccc2)cc1`, “inactive”; as for `Cc1sc(C2C(C#N)=C(N)N(c3cccc(Cl)c3)C3=C2C(=O)CCC3)cc1CN1CCOCC1` (stereo not given), “inactive”. On the same count and under the same terms, next, `CCN(C[C@H]1N[C@@](Cc2ccccc2)(C(=O)OC)[C@H]2C(=O)N(Cc3ccccc3)C(=O)[C@@H]12)C(=O)c1ccc(C)cc1`: “inactive”; `Cc1ccc(/C=C(\C#N)C(=O)Nc2cc(C)ccc2C)cc1`: “inactive”; `COC(=O)c1ccc(CNC(=O)Cn2cc(C)c(=O)[nH]c2=O)cc1`: “inactive”. As for `CN(C)CCNC(=O)Nc1cccc(Cl)c1Cl`, the Potency result was “inactive”.

`CC/C(=C\c1ccc(Cl)cc1)c1ccncc1`: the Potency result is “inactive”. On to `CC[C@]1(C(=O)OC)[C@H]2C(=O)N(Cc3ccccc3)C(=O)[C@H]2[C@H]2CN=C(SCc3ccc(C#N)cc3)N21`, for which the Potency result is “inactive”. The same measure, in the same setting: as for `O=C(O)c1ccc(Cn2c(SCc3ccc(F)cc3)nc3ccncc32)cc1`, the entry is “inactive”; as for `COc1ccc(S(=O)(=O)N(C)C[C@H]2Oc3c(NC(=O)Nc4ccc5c(c4)OCO5)cccc3C(=O)N([C@H](C)CO)C[C@@H]2C)cc1`, “inactive”.

As to `COc1ccc(N=C2C=CC(=O)O2)cc1`, the Potency result was “inactive”.
